Laboratory results from PubChem BioAssay AID1851 (National Center for Advancing Translational Sciences (NCATS), 2009).
The whole screen tested about 16,000 compounds, of which about 5,100 (32%) were called active. Not shown: some 25% with an inconclusive outcome. The list shows a part of the results. Unmarked numbers belong to inactive results. The call rests on the fitted dose curve; in most records, active means well fitted curve in the direction sought with a large enough effect; inconclusive means small, poorly fitted or top-dose-only effect, or effect the other way; inactive means no such curve, though single readings can be large or run the other way.

Each molecule was assayed against Cytochrome P450 3A4 (Homo sapiens) (UniProt P08684) (assay: Cytochrome panel assay with activity outcomes). Settings: recombinant CYP, pro-luciferin dealkylation, luminescence, p450-cyp3a4; series mostly up to 57.1 µM.
On the % scale 0 is the no-effect control and ±100 the full control effect.

Sequence of Cytochrome P450 3A4 (Homo sapiens) (P08684 whole entry, looked up): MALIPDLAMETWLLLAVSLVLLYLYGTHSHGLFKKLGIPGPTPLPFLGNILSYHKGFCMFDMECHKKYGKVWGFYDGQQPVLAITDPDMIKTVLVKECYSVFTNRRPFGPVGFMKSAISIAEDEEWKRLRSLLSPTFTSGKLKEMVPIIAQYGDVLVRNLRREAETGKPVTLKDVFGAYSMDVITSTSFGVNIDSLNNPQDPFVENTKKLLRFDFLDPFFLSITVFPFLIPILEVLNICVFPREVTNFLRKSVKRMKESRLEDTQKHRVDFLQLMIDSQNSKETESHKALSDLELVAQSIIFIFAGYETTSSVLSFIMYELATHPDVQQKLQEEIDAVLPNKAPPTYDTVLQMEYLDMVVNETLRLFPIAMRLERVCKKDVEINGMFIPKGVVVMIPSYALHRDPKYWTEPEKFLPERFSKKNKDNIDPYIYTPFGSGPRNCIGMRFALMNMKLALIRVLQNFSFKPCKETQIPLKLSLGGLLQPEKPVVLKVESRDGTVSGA

Structure (SMILES) | AC50 | activity, negative = inhibition
COCCN1CN=C(Nc2nc3ccccc3s2)NC1 | inactive | –
Clc1ccccc1OCCCCN1CCCC1 | inactive | –
N[C@H](C(=O)O)c1ccc(O)c(C(=O)O)c1 | inactive | –
O=C(/C=C\c1ccc(O)c(O)c1)OCCc1ccccc1 | 15.8 µM (active) | –
Cc1ccc(-c2cccc(OC(=O)c3ccccc3F)c2)cc1 | inactive | –
CCOC(=O)N/N=C/c1ccccc1F | inactive | –
NC(=S)c1ccc[n+]([C@@H]2O[C@@H](COP(=O)([O-])OP(=O)(O)OC[C@@H]3O[C@@H](n4cnc5c(N)ncnc54)[C@@H](OP(=O)(O)O)[C@H]3O)[C@@H](O)[C@H]2O)c1 | 12.6 µM (active) | –
Cc1cc(C)n(-c2ccc(F)cc2)c(=O)c1C(=O)O | inactive | –
CS(=O)(=O)Nc1cccc(-c2cncnc2Nc2ccccc2)c1 | 0.501 µM (active) | –
Nc1nnc(CC(=O)N/N=C/c2cccc([N+](=O)[O-])c2)s1 | 28.2 µM (active) | –
CCOc1ccc2c(ccc(/C=C\c3cc(C)c4cccnc4c3O)[n+]2C)c1 | – | -23.9% [at 11.4 µM]
CS(=O)(=O)Nc1cccc(-c2ccc3ncnc(NC4CC4)c3c2)c1 | 6.31 µM (active) | –
CCn1c(SCC(=O)Nc2ccccc2C(=O)OC)nnc1-c1ccc(N)cc1 | 0.631 µM (active) | –
CCN1CCN(c2nc(-c3ccccn3)nc3ccccc23)CC1 | – | 9.59% [at 2.29 µM]
COC(=O)[C@@]1(Cc2ccccc2)[C@H]2c3cc(C(=O)N4CCCC4)n(Cc4ccc(S(C)(=O)=O)cc4)c3C[C@H]2CN1C(=O)c1ccccc1 | 3.16 µM (active) | –
Cc1noc(C)c1-c1ccc2ncnc(N3CCOCC3)c2c1 | 31.6 µM (active) | –
CC(=O)OC1CCC(OC(C)=O)c2c1n([O-])c(C)c(C)[n+]2=O (stereo not given) | inactive | –
COC(=O)C/C=C\[C@@H](C)[C@@H](/C=N\OC[C@@H](O)[C@H]1O[C@H]2OC(C)(C)O[C@H]2[C@@H]1O)NS(=O)(=O)c1ccc(C)cc1 | 3.98 µM (active) | –
COC(=O)CSc1ccc2nnc(-c3ccc(F)cc3)n2n1 | inactive | –
COCCn1c(=O)c(-c2cccc(C#N)c2)nc2cnc(N3CCN(C)CC3)nc21 | inactive | –
CCc1nnc(NC(=O)C2CCN(C(=O)NC3CCCCC3)CC2)s1 | inactive | –
Cc1ccc(S(=O)(=O)N/N=C/c2cccn2-c2ccc(Cl)cc2)cc1 | 10 µM (active) | –
CC1=C/C(=C(/c2ccc(O)c(C)c2)c2ccccc2C(=O)O)C=CC1=O | 1.58 µM (active) | –
COc1ccc(OC)c(NC(=O)[C@H]2CC=CC[C@H]2C(=O)O)c1 | inactive | –
Nc1ccc(N(S(=O)(=O)c2ccccc2)S(=O)(=O)c2ccccc2)c(Cl)c1 | 0.0316 µM (active) | –
CN(C)S(=O)(=O)c1cc([N+](=O)[O-])ccc1N1CCCCCC1 | 12.6 µM (active) | –
O=C(NCc1cccnc1)C1COc2ccccc2O1 (stereo not given) | 5.01 µM (active) | –
C[C@@H](C(=O)Nc1ccc2ccccc2c1)[C@@H]1C[C@@]1(C)[C@@H](NC(=O)c1cnccn1)c1ccccc1 | 1 µM (active) | –
CCOc1cc(CNCCO)c(Cl)cc1OCC(=O)NCCc1ccccc1 | 0.794 µM (active) | –
CCOC(=O)Cc1csc(NS(=O)(=O)c2ccccc2)n1 | – | 6.45% [at 2.29 µM]
